According to article PMC4336329 (PLoS ONE, 2015):
Screen size: about 310,000 compounds; about 14,000 (4.5%) showed an effect of 50% or more. The effect is printed as a negative number. Many of the other results were omitted from the sample, so strong results are more common in it than they were.

molecular target: human ether-à-go-go-related gene (hERG) potassium channel (human, UniProt Q12809); assay: primary screen, population patch clamp on CHO cells stably expressing hERG; higher = less effect of the substance
Sequence (Q12809 whole entry, looked up): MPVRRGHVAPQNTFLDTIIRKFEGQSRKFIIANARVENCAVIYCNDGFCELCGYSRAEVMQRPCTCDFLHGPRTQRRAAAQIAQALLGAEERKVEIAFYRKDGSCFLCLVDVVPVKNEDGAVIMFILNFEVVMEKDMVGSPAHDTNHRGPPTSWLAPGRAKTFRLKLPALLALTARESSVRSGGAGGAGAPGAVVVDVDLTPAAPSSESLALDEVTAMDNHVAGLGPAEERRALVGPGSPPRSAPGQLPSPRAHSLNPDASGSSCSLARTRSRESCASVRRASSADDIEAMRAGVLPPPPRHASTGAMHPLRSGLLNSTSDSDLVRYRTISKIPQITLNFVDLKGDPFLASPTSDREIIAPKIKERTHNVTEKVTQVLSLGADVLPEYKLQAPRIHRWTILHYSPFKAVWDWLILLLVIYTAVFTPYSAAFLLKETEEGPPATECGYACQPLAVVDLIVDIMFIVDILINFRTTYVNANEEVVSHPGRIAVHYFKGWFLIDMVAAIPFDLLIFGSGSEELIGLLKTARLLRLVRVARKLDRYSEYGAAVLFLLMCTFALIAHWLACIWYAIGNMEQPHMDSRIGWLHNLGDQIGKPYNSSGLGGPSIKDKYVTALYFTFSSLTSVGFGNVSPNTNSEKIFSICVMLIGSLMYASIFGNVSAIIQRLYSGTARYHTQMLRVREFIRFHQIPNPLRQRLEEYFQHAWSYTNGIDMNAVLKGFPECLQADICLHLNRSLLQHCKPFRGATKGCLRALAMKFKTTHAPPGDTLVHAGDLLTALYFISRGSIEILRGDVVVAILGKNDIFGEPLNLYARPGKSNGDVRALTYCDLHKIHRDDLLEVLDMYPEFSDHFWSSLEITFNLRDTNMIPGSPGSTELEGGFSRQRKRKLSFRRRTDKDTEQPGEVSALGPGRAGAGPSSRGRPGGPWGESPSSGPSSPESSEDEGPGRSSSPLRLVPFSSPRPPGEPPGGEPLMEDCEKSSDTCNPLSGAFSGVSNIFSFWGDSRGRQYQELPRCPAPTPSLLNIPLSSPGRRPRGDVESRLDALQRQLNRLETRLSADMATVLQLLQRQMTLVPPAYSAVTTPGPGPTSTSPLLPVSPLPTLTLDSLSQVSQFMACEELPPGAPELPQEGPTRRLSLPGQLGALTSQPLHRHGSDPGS
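Note: peak tail current of the secondary pulse compared with the same well before compound.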

Row | SMILES | hERG current change (%, negative = inhibition) at 10uM [%]
1 | CCOc1ccc(-c2cc(C(=O)N/N=C(\C)c3cccnc3)c3ccccc3n2)cc1 | 10.6
2 | CC/C(=N\NC(=O)Nc1ccccc1)c1c(O)n(Cc2ccccc2)c(=O)[nH]c1=O | 3.1
3 | CCC1(C)N=C(c2ccc3c(c2)OCO3)CC(c2ccccc2O)N1 (stereo not shown) | 2.42
4 | CC(=O)c1c(C)[nH]c(C(=O)COC(=O)COc2ccccc2F)c1C | -3.3
5 | COc1ccc(/C=C/C2=CCN(Cc3ccc(OC)cc3)CC2)cc1.Cl | -72.3
6 | CC(=O)Nc1ccc(N(C(=O)Cc2cccs2)C(C(=O)NC2CCCC2)c2ccncc2)cc1 (stereo not shown) | 9.17
7 | CC(=O)N1CCN(c2ccc(NC(=O)c3ccc(C(C)(C)C)cc3)cc2)CC1 | 0.16
8 | COc1ccccc1N(Cc1ccccc1)S(=O)(=O)c1cccc(C(=O)NC2CC(C)(C)NC(C)(C)C2)c1 | -73.4
9 | O=C(O)CC1c2ccccc2CCN1S(=O)(=O)c1ccc(F)cc1 (stereo not shown) | 8.32
10 | O=C(CN1C(=O)CSCC1=O)Nc1ccc2c(c1)OCO2 | 16.2
11 | COCCN(C(=O)c1csnn1)C(C(=O)NC1CCCCC1)c1ccccc1F (stereo not shown) | 3.83
12 | Cc1ccc(S(=O)(=O)N(C)C)cc1NC(=O)C1CCC1 | 12.2
13 | CCOc1cc2c(cc1OCC)C(C(=O)O)C(c1cc(OC)c(OC)c(OC)c1)N(C)C2=O (stereo not shown) | 3.02
14 | Cn1cccc1Cc1nnc(SCC(=O)Nc2nccs2)n1CCc1ccccc1 | -9.58
15 | CCOC(=O)N1CCN(c2ccc(C(F)(F)F)cn2)CC1 | -4.3
16 | COC(=O)c1ccc(CN2CCC(CO)(Cc3cccc(OC)c3)CC2)cc1 | -66.1
17 | CC(C)(O)CCc1c(-c2ccc(O)cc2O)oc2c3c(cc(O)c2c1=O)OC(C)(C)C=C3 | 13.7
18 | O=C(NC(=S)Nc1nc(-c2ccc([N+](=O)[O-])cc2)cs1)c1ccco1 | 16.5
19 | O=C(CN(Cc1ccccc1Cl)C(=O)c1csnn1)NCc1ccc(F)cc1 | -50.4
20 | CC(=O)c1cnc(Oc2cc(Cl)ccc2Cl)nc1C | 0.763
21 | COC(=O)c1c(C)[nH]c(C=O)c1-c1ccccc1 | 10.3
22 | O=C(NCCN1CCCCC1)c1cc(Cl)ccc1Cl | 1.65
23 | COc1cc(CN2CCC(C(=O)NCC(C)(C)CN(C)C)CC2)ccc1OCc1ccccc1.O=C(O)C(=O)O | 13.6

Row | SMILES | hERG current change (%, negative = inhibition) at 10uM [%]
24 | C=CC(=O)N=c1sc2ccccc2n1-c1ccccc1 | -6.08
25 | O=C(COc1ccc(Cl)cc1)Nc1ccc2oc(=O)ccc2c1 | 3.7
26 | CCCOc1ccc(/C=c2\sc3ncnn3c2=O)cc1 | 6.61
27 | CS(=O)(=O)N1CCN(c2ccccc2NC(=O)Cc2ccc(Cl)cc2)CC1 | -38.4
28 | CC(C)C(=O)c1cn(CC(=O)O)c2ccccc12 | 8.27
29 | Cc1nc(SCC(=O)NC2CC2)c2c(C)c(C)sc2n1 | 6.21
30 | CCC(C)NCCOCCOc1ccc(Br)cc1.O=C(O)C(=O)O (stereo not shown) | -18.1
31 | O=C(c1cnccn1)N1CCc2c([nH]c3ccccc23)C1c1cccc(Cl)c1 (stereo not shown) | -33.6
32 | CCOc1cc2[nH]c(=S)n(CCCN3CCCC3=O)c(=O)c2cc1OCC | -23.5
33 | O=C(Nc1ccc(S(=O)(=O)N2CCOCC2)cc1)c1ccc(F)cc1 | -6.51
34 | COc1ccc2nc(SC)cc(C)c2c1 | 16.5
35 | COC(=O)c1c(NC(=O)c2ccco2)sc(C)c1C | 18.1
36 | COc1cccc(CN2CCN(CC(=O)Nc3ccccc3Cl)CC2)c1 | -72
37 | COc1ccccc1CNC(=O)c1cc(-c2ccccc2C)nn1CC1CC(c2cccnc2)=NO1 (stereo not shown) | -2.89
38 | Cc1ccc(C2=CC(=O)C[C@H](c3ccc(F)cc3)C2)cc1 | 19.4
39 | COc1ccc(CCNC(=O)c2cc3c(=O)n4ccccc4nc3n(Cc3ccco3)c2=N)cc1OC | -76.6
40 | O=C(NCc1cccnc1)c1cc(Sc2cccc(Cl)c2)nc2ccccc12 | -15.4
41 | COc1cccc(OCC(O)CN2CCN(CCO)CC2)c1.Cl (stereo not shown) | 15.7
42 | COc1ccccc1N1CCN(C(=O)Nc2ccc([N+](=O)[O-])cc2)CC1 | -52.4
43 | CCC(NC(=O)c1ccccc1O)c1ccccc1 (stereo not shown) | -33.3
44 | COC(=O)CCC(=O)N(C)CC1CCCN(CCc2cccc(C(F)(F)F)c2)C1 (stereo not shown) | -61.9
45 | Cc1ccc(CN=C(N)Nc2nc(C)cc(C)n2)cc1.Cl | -76.1
46 | COc1cc(-c2[nH]ncc2CN2CCN(Cc3cccs3)CC2)cc(OC)c1OC | -50.3
